Five compounds from PubChem BioAssay (NCATS) can be followed below.

Values without a mark were called inactive. Results filed as inconclusive are left out. Calls of active or inactive are those of the source. Calls follow the shape of the dose curve; as a rule, active = well fitted curve in the direction sought with a large enough effect; inconclusive = small, poorly fitted or top-dose-only effect, or another doubt; inactive = no such curve, though single readings can be large; an effect the other way counts as inactive or inconclusive.

Assay [1] concerns Zika virus NS2B-NS3 protease (linked construct). Put plainly: Primary screen NINDS Rhodamine qHTS for Zika virus inhibitors (AID 1347160). Also: nearly all actives have a fitted effect of over 55% in size. The gist of the method: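 Percent inhibition, normalized to uninhibited and enzyme-free controls, is fitted to a 4-parameter Hill equation. Fluorescence change comes from a 15-min cleavage of 1.5 microM bis-peptide Rhodamine110 substrate by 25 nM linked NS2B-NS3 at room temperature.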
In general terms: In qHTS, concentration-response curves come from the screen itself.

The target of assay [2] is Calcium and integrin-binding protein 1 (Homo sapiens) (UniProt Q99828). Put plainly: Primary qHTS for Identification of Calcium Integrin Binding Protein 1 (CIB1) Competitor (AID 1508620).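 Also: GST tagged CIB1 binding a fluorescein labelled alphaIIb integrin peptide tracer; top concentration of the series differs between compounds; % is scaled to controls: 0 for no effect and ±100 for the full control effect.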 The gist of the method: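 Fluorescence polarization competition: CIB1-GST (1 uM final) preincubated with compound 15 min at room temperature, then FITC-labeled alphaIIb peptide (100 nM final) added for another 15 min. Polarization read at Ex 480/Em 540.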

Assay [3] in a line: Primary qHTS for inhibitors of nuclear receptor binding SET domain protein 2 (NSD2) in an isogenic RCH-ACV NSD2 p.E1099K mutant (9B) (AID 1645876). Also: nearly all actives have a fitted effect of over 70% in size. Also: potency is read from the fitted curve at half-maximal effect.
Assay [4] has as its target Glutathione peroxidase 1 (Homo sapiens) (UniProt P07203). The experiment in a line: Primary qHTS Assay for Inhibitors of Recombinant Selenoprotein Glutathione Peroxidase 1 (GPX1) (AID 1845191). Also: nearly all actives have a fitted effect of over 65% in size. The gist of the method:
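Recombinant GPX1 (10 nM final) was preincubated with compound for 30 min at room temperature, then reacted with 1 mM GSH, 0.5 mM CHP, 0.5 mM NADPH and 100 nM glutathione reductase; NADPH fluorescence (340/450 nm) was read at 0 and 15 min.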

For assay [5], the target named is Phospholipid hydroperoxide glutathione peroxidase GPX4 (Homo sapiens) (UniProt P36969). The experiment in a line: Primary qHTS Assay for Inhibitors of Recombinant Selenoprotein Glutathione Peroxidase 4 (GPX4) (AID 1845192). Also: % is scaled to controls: 0 for no effect and ±100 for the full control effect; nearly all actives have a fitted effect of over 65% in size. The gist of the method:
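GR-coupled readout: 100 nM GR, 1 mM GSH, 0.5 mM NADPH; NADPH fluorescence (ex 340/em 450 nm) read at t=0 and after 15 min RT. GPX4 200 nM, preincubated 30 min with compound; substrate 0.5 mM CHP.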

The target of assay [6] is Luciferin 4-monooxygenase (Photinus pyralis) (UniProt P08659). The experiment in a line: Primary firefly luciferase (FLuc) qHTS assay for identification of artifact compounds. (AID 1845220). Also: nearly all actives have a fitted effect of over 60% in size. To be noted: outcome: dose series up to 54.1 µM unless noted. The gist of the method: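 qHTS, 15 min compound preincubation with substrate (10 uM luciferin, 10 uM ATP) at RT, then 10 nM FLuc; 5 min; luminescence; % inhibition vs no-enzyme/DMSO controls, 4-parameter Hill fit.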

Assay [7] relates to Nanoluciferase (engineered Oplophorus gracilirostris luciferase). Put plainly: Primary Nanoluciferase (NLuc) qHTS assay for identification of artifact compounds. (AID 1845222).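 Also: 0% = DMSO and -100% = no enzyme.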 The gist of the method:
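Luminescence read-out of secreted NLuc in S16 cell conditioned medium (1:55); compounds tested with 15 min RT preincubation, then Nano-Glo substrate 1:100, 5 min. % inhibition vs no-enzyme and DMSO controls, 4-parameter Hill fit.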

A further assay relates to CRL-7250. The experiment in a line: Cytotoxic Profiling of Annotated Libraries Using Quantitative High-Throughput Screening (AID 1296008). Also: nearly all actives have a fitted effect of over 60% in size. Also: potency is read from the fitted curve at half-maximal effect. As to max response: % is scaled to controls: 0 for no effect and ±100 for the full control effect. To be noted: Five cell lines viability, CellTiter-Glo ATP luminescence, 48-72 h; max response: stronger effect = lower value. The gist of the method:
(§1)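 Compounds were pin-transferred onto cells and incubated 48 or 72 hr at 37 degree Celsius, 95% humidity. CellTiter-Glo was added, plates sat 10 min at room temperature, then ATP-coupled luminescence was imaged as the viability read-out.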

The subject of a further assay is HEK293. Described as above. To be noted: Five cell lines viability, CellTiter-Glo ATP luminescence, 48-72 h; max response: stronger effect = lower value. The gist of the method: as §1
In another assay the test system is HaCat. Described as above. The conditions noted are these: Five cell lines viability, CellTiter-Glo ATP luminescence, 48-72 h; max response: stronger effect = lower value. The essentials: as §1
A further assay concerns NIH3T3. The description is as above. To be noted: Five cell lines viability, CellTiter-Glo ATP luminescence, 48-72 h; max response: stronger effect = lower value. The gist of the method: as §1
A general note: ATP-based viability assays read luminescence as a measure of living cells.

The subject of another assay is C33A. The experiment in a line: Primary qHTS to identify gynecologic anti-cancer compounds using libraries of approved drugs and bioactive compounds (AID 1345084). Also: nearly all actives have a fitted effect of over 55% in size. Also: potency is read from the fitted curve at half-maximal effect. To be noted: Gynecologic cancer cell panel viability, ATPlite luminescence, 48 h; series mostly up to 57.5 µM. The essentials:
(§2)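 Cell viability after 48 h drug treatment, ATPlite luminescence readout; five doses.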

A further assay relates to CASKI. The assay is described as above. To be noted: Gynecologic cancer cell panel viability, ATPlite luminescence, 48 h; series mostly up to 57.5 µM. The essentials: as §2
Another assay deals with Es-2. Described as above. The conditions noted are these: Gynecologic cancer cell panel viability, ATPlite luminescence, 48 h; series mostly up to 57.5 µM. The essentials: as §2
The subject of another assay is Hek293T. The description is as above. To be noted: Gynecologic cancer cell panel viability, ATPlite luminescence, 48 h, control line for the selectivity index; series mostly up to 57.5 µM. The gist of the method: as §2
A further assay deals with OV90. The assay is described as above. To be noted: Gynecologic cancer cell panel viability, ATPlite luminescence, 48 h; series mostly up to 57.5 µM. The essentials: as §2
A further assay relates to PA-1. Described as above. The conditions noted are these: Gynecologic cancer cell panel viability, ATPlite luminescence, 48 h; series mostly up to 57.5 µM. The gist of the method: as §2
Another assay deals with Tov-21-G. Described as above. To be noted: Gynecologic cancer cell panel viability, ATPlite luminescence, 48 h; series mostly up to 57.5 µM. The essentials:
as §2

In the next assay the test system is Tov112D. The description is as above. To be noted: Gynecologic cancer cell panel viability, ATPlite luminescence, 48 h; series mostly up to 57.5 µM. The essentials: as §2
The nature of assay [8]: Primary fluorescence-based thiol-reactive (MSTI) qHTS assay for identification of artifact compounds. (AID 1845221).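 Also: thiol-reactive compounds lower the probe fluorescence signal; nearly all actives have a fitted effect of over 65% in size.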 The essentials:
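Probe: MSTI 4 uM, PBS pH 7.4, 2% DMSO. Incubation 1 h, RT, light-protected. Readout fluorescence 525/598 nm.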

Glutathione peroxidase 1 (Homo sapiens), sequence (P07203 whole entry, looked up): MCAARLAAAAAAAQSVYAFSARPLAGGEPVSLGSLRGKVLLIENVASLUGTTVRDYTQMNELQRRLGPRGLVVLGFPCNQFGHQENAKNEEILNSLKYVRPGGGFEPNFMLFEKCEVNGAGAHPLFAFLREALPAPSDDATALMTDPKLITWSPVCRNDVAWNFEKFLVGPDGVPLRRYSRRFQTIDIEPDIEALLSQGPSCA
Calcium and integrin-binding protein 1 (Homo sapiens), sequence (Q99828 whole entry, looked up): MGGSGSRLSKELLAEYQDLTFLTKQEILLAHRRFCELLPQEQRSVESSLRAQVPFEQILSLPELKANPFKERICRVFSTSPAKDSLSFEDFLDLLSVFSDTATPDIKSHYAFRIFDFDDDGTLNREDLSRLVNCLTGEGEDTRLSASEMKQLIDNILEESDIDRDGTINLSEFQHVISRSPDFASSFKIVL
Phospholipid hydroperoxide glutathione peroxidase GPX4 (Homo sapiens), sequence (P36969 whole entry, looked up): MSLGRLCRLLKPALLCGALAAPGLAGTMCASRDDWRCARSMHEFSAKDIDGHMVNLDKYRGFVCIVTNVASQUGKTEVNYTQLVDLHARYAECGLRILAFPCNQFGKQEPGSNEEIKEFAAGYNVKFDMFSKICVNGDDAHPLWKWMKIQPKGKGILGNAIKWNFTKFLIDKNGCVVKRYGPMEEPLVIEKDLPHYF

On to `CC[C@@H]1C[C@H]2CC[C@H](O2)[C@H](C)C(=O)O[C@@H](C)C[C@@H]2CC[C@@H](O2)[C@@H](C)C(=O)O[C@H](CC)C[C@H]2CC[C@H](O2)[C@H](C)C(=O)O[C@@H](C)C[C@@H]2CC[C@@H](O2)[C@@H](C)C(=O)O1`, for which the Potency entry in [1], in assay [2], in [4], in assay [5] and in assay [7] was “inactive” in each case. Further, the Potency in assay [3] is 19.2 nM (active); in the assay on CRL-7250, 385 nM (active); in the assay on HEK293 it was 54.4 nM (active); in the assay on HaCat, 1530 nM (active); with NIH3T3, 86.2 nM (active); in the assay on C33A, 316 nM (active). Also, the Potency is 447 nM (active) in the assay with CASKI; 708 nM (active) in the assay with Es-2; 631 nM (active) in the assay with Hek293T; 398 nM (active) in the assay on OV90; 355 nM (active) in the assay on PA-1; 794 nM (active) in the assay with Tov-21-G. Besides, in the assay on Tov112D, the Potency is 562 nM (active). Besides, in assay [6], the outcome was “inactive [at 25.7 µM]”.
`OCc1nnc2n1-c1ccc(Cl)cc1C(c1ccccc1Cl)=NC2`: the Potency entry in assay [1], in assay [2], in [3], in assay [4], in assay [5] and in assay [8] was “inactive” throughout. Besides, the Potency entry (in assay [7]; with C33A; in the assay on CASKI; with Es-2; in the assay with Hek293T; in the assay with OV90) was “inactive” each time. Moreover, the Potency result in the assay on Tov-21-G and with Tov112D was “inactive” in each case. The outcome in assay [6] was inactive. In addition, the max response in the assay on CRL-7250 was 0.641%; in the assay with HEK293, -7.41%; in the assay with HaCat, -38%.
Turning to `NC(=O)c1ncn2c1CN=C(c1ccccc1Br)c1cc(F)ccc1-2`, the Potency entry in assay [1], in assay [2], in assay [3], in [4], in assay [5] and in assay [8] was “inactive” each time. In addition, the Potency result (in assay [7]; in the assay on C33A; in the assay with CASKI; in the assay with Es-2; in the assay with Hek293T; in the assay on OV90) was “inactive” in each case. The Potency result in the assay on PA-1, with Tov-21-G and in the assay on Tov112D was “inactive” in each case. Besides, in assay [6], the compound was called inactive. Moreover, the max response with CRL-7250 is -2.22%; in the assay on HEK293, 0.36%; in the assay with HaCat it was -12.6%; with NIH3T3 it was 1.84%.
`CO[C@H]1[C@H](O)[C@H](O[C@H]2CC[C@]3(C=O)C4CC[C@]5(C)[C@H](C6=CC(=O)OC6)CC[C@]5(O)C4CC[C@@H]3C2)O[C@@H](C)[C@@H]1O` (some centres not stated): the Potency entry in [1], in assay [2], in assay [4], in assay [5], in assay [8] and in assay [7] was “inactive” in each case. For the same compound, the Potency is 15.9 nM (active) in assay [3]; 28.2 nM (active) in the assay with CRL-7250; 50.2 nM (active) in the assay on HEK293; 126 nM (active) in the assay with HaCat; 89.1 nM (active) in the assay with C33A; 224 nM (active) in the assay on CASKI. Besides, the Potency in the assay with Es-2 was 100 nM (active); with Hek293T it was 126 nM (active); with OV90, 282 nM (active); in the assay with Tov-21-G, 31.6 nM (active). Also, the max response with NIH3T3 is -5%.
On to `C[C@@H]1[C@H](O)[C@@H](C)/C=C/C=C/CC/C=C/C=C/C=C/C=C/[C@H](O[C@H]2O[C@@H](C)[C@H](O)[C@@H](N)[C@H]2O)C[C@@H]2O[C@](O)(C[C@@H](O)[C@H](O)CC[C@@H](O)C[C@@H](O)C[C@@H](O)CC(=O)O[C@H]1C)C[C@H](O)[C@H]2C(=O)O`, for which the Potency result in assay [2], in [3], in assay [4], in [5], in assay [8] and in [7] was “inactive” in each case. The Potency result in the assay with C33A, with CASKI, in the assay with Es-2, in the assay on Hek293T, in the assay on OV90 and in the assay with PA-1 was “inactive” throughout. In addition, the Potency entry in the assay on Tov-21-G and in the assay with Tov112D was “inactive” in each case. The outcome (in assay [6]; in the assay on HaCat) was inactive. The max response was -12.4% in the assay with CRL-7250 and 0.0089% in the assay on HEK293.
